# Many of the other results were omitted from the sample, so the strongest signals are more common in it than they were.
# How the values were obtained:
# Experiment in all cases: glycan array binding signal (z-score within array); higher = stronger binding
# Settings in all cases: glycan notation: IUPAC condensed, linker removed
# [1] = target: Fuc(a1-2)Gal(b1-3)GalNAc(b1-3)Gal(a1-4)Gal(b1-4)Glc
# Outline: (§1)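 The binding signal is a Z-score computed within each array and averaged over linkers. Arrays of the same protein sequence at different concentrations or buffers were also averaged together. Data originate from 3228 arrays in the Consortium for Functional Glycomics database, kept only where the protein sequence was available.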
# [2] = target: Fuc(a1-2)Gal(b1-4)GlcNAc(b1-3)[Fuc(a1-3)[Gal(b1-4)]GlcNAc(b1-6)]Gal(b1-4)Glc
# Outline: as §1
# [3] = target: Fuc(a1-2)Gal(b1-4)[Fuc(a1-3)]GlcNAc(b1-2)Man(a1-3)[Fuc(a1-2)Gal(b1-4)[Fuc(a1-3)]GlcNAc(b1-2)Man(a1-6)]Man(b1-4)GlcNAc(b1-4)[Fuc(a1-6)]GlcNAc
# Outline: as §1
# [4] = target: Fuc(a1-2)Gal(b1-4)[Fuc(a1-3)]GlcNAc(b1-3)GalNAc
# Outline: as §1
# Fuc(a1-2)[Gal(a1-3)]Gal = target: Fuc(a1-2)[Gal(a1-3)]Gal
# Outline: as §1
# [5] = target: Fuc(a1-2)[Gal(a1-3)]Gal(b1-3)GlcNAc
# Outline: as §1
# [6] = target: Fuc(a1-2)[Gal(a1-3)]Gal(b1-4)GlcNAc(b1-3)[Fuc(a1-2)[Gal(a1-3)]Gal(b1-4)GlcNAc(b1-6)]GalNAc
# Outline: as §1
# [7] = target: Fuc(a1-2)[GalNAc(a1-3)]Gal(b1-3)GlcNAc(b1-3)GalNAc
# Outline: as §1
# [8] = target: Fuc(a1-2)[GalNAc(a1-3)]Gal(b1-4)GlcNAc(b1-2)Man
# Outline: as §1
# [9] = target: Fuc(a1-2)[GalNAc(a1-3)]Gal(b1-4)[Fuc(a1-3)]GlcNAc(b1-3)GalNAc
# Outline: as §1
# [10] = target: Fuc(a1-3)[GalNAc(b1-4)]GlcNAc
# Outline: as §1
# Fuc(a1-4)GlcNAc = target: Fuc(a1-4)GlcNAc
# Outline: as §1
# Gal(a1-3)Gal = target: Gal(a1-3)Gal
# Outline: as §1
# Gal(a1-3)Gal(b1-3)GlcNAc = target: Gal(a1-3)Gal(b1-3)GlcNAc
# Outline: as §1
# [11] = target: Gal(a1-3)[Gal(a1-4)]Gal(b1-4)GlcNAc
# Outline: as §1
# Gal(b1-3)GalNAc = target: Gal(b1-3)GalNAc
# Outline: as §1
# [12] = target: Gal(b1-3)GlcNAc(b1-3)Gal(b1-4)GlcNAc
# Outline: as §1
# [13] = target: Gal(b1-4)GlcNAc(b1-2)[Gal(b1-4)GlcNAc(b1-6)]Man(a1-6)[GlcNAc(b1-4)][Gal(b1-4)GlcNAc(b1-2)Man(a1-3)]Man(b1-4)GlcNAc(b1-4)GlcNAc
# Outline: as §1
# [14] = target: Gal(b1-4)GlcNAc(b1-3)Gal(b1-4)GlcNAc(b1-3)Gal(b1-4)GlcNAc(b1-3)Gal(b1-4)GlcNAc(b1-2)[Gal(b1-4)GlcNAc(b1-3)Gal(b1-4)GlcNAc(b1-3)Gal(b1-4)GlcNAc(b1-3)Gal(b1-4)GlcNAc(b1-6)]Man(a1-6)[Gal(b1-4)GlcNAc(b1-3)Gal(b1-4)GlcNAc(b1-3)Gal(b1-4)GlcNAc(b1-3)Gal(b1-4)GlcNAc(b1-2)Man(a1-3)]Man(b1-4)GlcNAc(b1-4)[Fuc(a1-6)]GlcNAc
# Outline: as §1
# [15] = target: Gal(b1-4)GlcNAc(b1-3)Gal(b1-4)GlcNAc(b1-3)Gal(b1-4)GlcNAc(b1-3)Gal(b1-4)GlcNAc(b1-3)Gal(b1-4)GlcNAc(b1-3)Gal(b1-4)GlcNAc(b1-2)Man(a1-3)[Gal(b1-4)GlcNAc(b1-3)Gal(b1-4)GlcNAc(b1-3)Gal(b1-4)GlcNAc(b1-3)Gal(b1-4)GlcNAc(b1-3)Gal(b1-4)GlcNAc(b1-3)Gal(b1-4)GlcNAc(b1-2)Man(a1-6)]Man(b1-4)GlcNAc(b1-4)GlcNAc
# Outline: as §1
# [16] = target: Gal(b1-4)GlcNAc(b1-6)GalNAc
# Outline: as §1
# [17] = target: Gal(b1-4)GlcNAc(b1-6)[Gal(b1-3)]GalNAc
# Outline: as §1
# [18] = target: Gal3S(b1-3)[Fuc(a1-4)]GlcNAc
# Outline: as §1
# [19] = target: Gal3S(b1-4)[Fuc(a1-3)]Glc6S
# Outline: as §1
# [20] = target: GalNAc(b1-3)Gal(a1-4)Gal(b1-4)GlcNAc(b1-3)Gal(b1-4)Glc
# Outline: as §1
# [21] = target: GalNAc(b1-3)Gal(a1-6)Gal(b1-4)Glc
# Outline: as §1
# GalNAc(b1-3)GlcNAc = target: GalNAc(b1-3)GlcNAc
# Outline: as §1
# GalNAc(b1-4)GlcNAc = target: GalNAc(b1-4)GlcNAc
# Outline: as §1
# [22] = target: GlcNAc(b1-2)Gal(b1-3)GalNAc
# Outline: as §1
# [23] = target: GlcNAc(b1-2)[GlcNAc(b1-4)]Man(a1-3)[GlcNAc(b1-2)Man(a1-6)]Man(b1-4)GlcNAc(b1-4)GlcNAc
# Outline: as §1
# [24] = target: GlcNAc(b1-2)[GlcNAc(b1-4)]Man(a1-3)[GlcNAc(b1-4)][GlcNAc(b1-2)Man(a1-6)]Man(b1-4)GlcNAc(b1-4)GlcNAc
# Outline: as §1
# [25] = target: GlcNAc(b1-3)Gal(b1-4)GlcNAc(b1-3)Gal(b1-4)GlcNAc(b1-2)Man(a1-3)[GlcNAc(b1-3)Gal(b1-4)GlcNAc(b1-3)Gal(b1-4)GlcNAc(b1-2)Man(a1-6)]Man(b1-4)GlcNAc(b1-4)GlcNAc
# Outline: as §1
# [26] = target: GlcNAc(b1-4)Gal(b1-4)GlcNAc
# Outline: as §1
# [27] = target: Man(a1-3)[Man(a1-6)]Man(b1-4)GlcNAc(b1-4)[Fuc(a1-6)]GlcNAc
# Outline: as §1
# [28] = target: Neu5Ac(a2-3)Gal(b1-3)GlcNAc(b1-3)GalNAc
# Outline: as §1
# [29] = target: Neu5Ac(a2-3)Gal(b1-4)GlcNAc(b1-2)[Neu5Ac(a2-3)Gal(b1-4)GlcNAc(b1-6)]Man(a1-6)[Neu5Ac(a2-3)Gal(b1-4)GlcNAc(b1-2)Man(a1-3)]Man(b1-4)GlcNAc(b1-4)GlcNAc
# Outline: as §1
# [30] = target: Neu5Ac(a2-3)Gal(b1-4)GlcNAc(b1-3)Gal
# Outline: as §1
# [31] = target: Neu5Ac(a2-3)Gal(b1-4)GlcNAc(b1-3)[Neu5Ac(a2-3)Gal(b1-4)GlcNAc(b1-6)]GalNAc
# Outline: as §1
# [32] = target: Neu5Ac(a2-3)Gal(b1-4)[Fuc(a1-3)]GlcNAc(b1-3)GalNAc
# Outline: as §1
# [33] = target: Neu5Ac(a2-3)Gal(b1-4)[Fuc(a1-3)]GlcNAc(b1-6)[Neu5Ac(a2-3)Gal(b1-3)]GalNAc
# Outline: as §1
# [34] = target: Neu5Ac(a2-6)Gal(b1-4)GlcNAc(b1-3)Gal(b1-4)GlcNAc
# Outline: as §1
# [35] = target: Neu5Ac(a2-6)Gal(b1-4)GlcNAc(b1-3)Gal(b1-4)GlcNAc(b1-3)[Neu5Ac(a2-6)Gal(b1-4)GlcNAc(b1-3)Gal(b1-4)GlcNAc(b1-6)]GalNAc
# Outline: as §1
# [36] = target: Neu5Ac(a2-8)Neu5Ac(a2-3)[GalNAc(b1-4)]Gal(b1-4)Glc
# Outline: as §1
# [37] = target: Neu5Ac(a2-8)Neu5Ac(a2-8)Neu5Ac(a2-3)[Gal(b1-3)GalNAc(b1-4)]Gal(b1-4)Glc
# Outline: as §1
# [38] = target: Neu5Gc(a2-3)Gal(b1-4)[Fuc(a1-3)]GlcNAc
# Outline: as §1
# [39] = target: Neu5Ac(a2-6)Gal(b1-4)GlcNAc(b1-2)Man(a1-3)[Gal(b1-4)GlcNAc(b1-2)Man(a1-6)]Man(b1-4)GlcNAc(b1-4)GlcNAc
# Outline: as §1
# [40] = target: Neu5Ac(a2-6)Gal(b1-4)GlcNAc(b1-3)Gal(b1-4)GlcNAc(b1-3)GalNAc
# Outline: as §1
# [41] = target: Neu5Ac(a2-6)GalNAc(b1-4)GlcNAc6S
# Outline: as §1
# Neu5Ac(a2-8)Neu5Ac = target: Neu5Ac(a2-8)Neu5Ac
# Outline: as §1
# [42] = target: Neu5Ac(a2-8)Neu5Ac(a2-3)[Gal(b1-3)GalNAc(b1-4)]Gal(b1-4)Glc
# Outline: as §1
# [43] = target: Neu5Gc(a2-3)Gal(b1-3)GlcNAc
# Outline: as §1
# Neu5Gc(a2-6)GalNAc = target: Neu5Gc(a2-6)GalNAc
# Outline: as §1
# [44] = target: Neu5Gc(b2-6)Gal(b1-4)GlcNAc
# Outline: as §1
binder,measurement,setting,value
"AT5G24760(45) (Arabidopsis thaliana), Q8LEB2 (protein) MSASSSSFEQPQVITCNAAVAWRAGEPLVMEEVEVSPPQPLEIRIKVVCTSLCRSDLSAWESQSLLPRIFGHEAAGIVESIGEGVTEFEKGDHVLAVFTGECGSCRHCISGKSNMCQVLGMERKGLMHSDQKTRFSIKGKPVYHYCAVSSFSEYTVVHSGCAVKVDPLAPLHKICLLSCGVAAGLGAAWNVADVQKGSSVVIFGLGTVGLSVAQGAKLRGAAQILGVDINPAKAEQAKTFGVTDFINSNDLSEPIPQVIKRMTGGGADFSFECVGDTGIATTALQSCSDGWGMTVTLGVPKAKPEVSAHYGLFLSGKSLKGTLFGGWKPKSDLPSLIDKYMNKEIMIDEFITHNLSFDEINKAFVLMREGKCLRCVLHMPK",glycan array binding signal (z-score),[1],-0.051
same,glycan array binding signal (z-score),[2],0.166
same,glycan array binding signal (z-score),[3],0.395
same,glycan array binding signal (z-score),[4],4.6
same,glycan array binding signal (z-score),Fuc(a1-2)[Gal(a1-3)]Gal,0.984
same,glycan array binding signal (z-score),[5],-0.224
same,glycan array binding signal (z-score),[6],0.627
same,glycan array binding signal (z-score),[7],3.83
same,glycan array binding signal (z-score),[8],-0.179
same,glycan array binding signal (z-score),[9],6.82
same,glycan array binding signal (z-score),[10],1.18
same,glycan array binding signal (z-score),Fuc(a1-4)GlcNAc,1.12
same,glycan array binding signal (z-score),Gal(a1-3)Gal,0.612
same,glycan array binding signal (z-score),Gal(a1-3)Gal(b1-3)GlcNAc,7.36
same,glycan array binding signal (z-score),[11],6.01
same,glycan array binding signal (z-score),Gal(b1-3)GalNAc,0.106
same,glycan array binding signal (z-score),[12],-0.138
same,glycan array binding signal (z-score),[13],-1.03
same,glycan array binding signal (z-score),[14],-0.779
same,glycan array binding signal (z-score),[15],-0.887
same,glycan array binding signal (z-score),[16],1.23
same,glycan array binding signal (z-score),[17],-0.485
same,glycan array binding signal (z-score),[18],0.437
same,glycan array binding signal (z-score),[19],2.68
same,glycan array binding signal (z-score),[20],-0.632
same,glycan array binding signal (z-score),[21],-0.337
same,glycan array binding signal (z-score),GalNAc(b1-3)GlcNAc,0.645
same,glycan array binding signal (z-score),GalNAc(b1-4)GlcNAc,3.23
same,glycan array binding signal (z-score),[22],2.61
same,glycan array binding signal (z-score),[23],1.01
same,glycan array binding signal (z-score),[24],-0.932
same,glycan array binding signal (z-score),[25],1.14
same,glycan array binding signal (z-score),[26],2.53
same,glycan array binding signal (z-score),[27],-0.202
same,glycan array binding signal (z-score),[28],-0.553
same,glycan array binding signal (z-score),[29],-0.601
same,glycan array binding signal (z-score),[30],-0.951
same,glycan array binding signal (z-score),[31],-1.2
same,glycan array binding signal (z-score),[32],3.17
same,glycan array binding signal (z-score),[33],2.76
same,glycan array binding signal (z-score),[34],-0.877
same,glycan array binding signal (z-score),[35],-0.602
same,glycan array binding signal (z-score),[36],-0.388
same,glycan array binding signal (z-score),[37],0.125
same,glycan array binding signal (z-score),[38],-0.203
"Siglec-7-SA-PE-180 (Homo sapiens), Q9Y286 (protein) MLLLLLLPLLWGRERVEGQKSNRKDYSLTMQSSVTVQEGMCVHVRCSFSYPVDSQTDSDPVHGYWFRAGNDISWKAPVATNNPAWAVQEETRDRFHLLGDPQTKNCTLSIRDARMSDAGRYFFRMEKGNIKWNYKYDQLSVNVTALTHRPNILIPGTLESGCFQNLTCSVPWACEQGTPPMISWMGTSVSPLHPSTTRSSVLTLIPQPQHHGTSLTCQVTLPGAGVTTNRTIQLNVSYPPQNLTVTVFQGEGTASTALGNSSSLSVLEGQSLRLVCAVDSNPPARLSWTWRSLTLYPSQPSNPLVLELQVHLGDEGEFTCRAQNSLGSQHVSLNLSLQQEYTGKMRPVSGVLLGAVGGAGATALVFLSFCVIFIVVRSCRKKSARPAADVGDIGMKDANTIRGSASQGNLTESWADDNPRHHGLAAHSSGEEREIQYAPLSFHKGEPQDLSGQEATNNEYSEIKIPK",glycan array binding signal (z-score),[39],-0.303
same,glycan array binding signal (z-score),[40],-0.587
same,glycan array binding signal (z-score),[41],0.866
same,glycan array binding signal (z-score),Neu5Ac(a2-8)Neu5Ac,2.11
same,glycan array binding signal (z-score),[42],-0.067
same,glycan array binding signal (z-score),[43],-0.155
same,glycan array binding signal (z-score),Neu5Gc(a2-6)GalNAc,2.26
same,glycan array binding signal (z-score),[44],-0.05
